The AC50 is the midpoint of the concentration-response curve, whichever way the signal moves.

Experimental findings from PubChem BioAssay (EPA / NIEHS) are described below.

Structures are written as SMILES. Where “and” joins values, the source holds several entries; their conditions need not be identical. Identical values can stand only once. Where a structure was tested more than once in an assay, its records may differ in their call. Calls of active or inactive are those of the source. Rule for the calls: active = hit-call score of the fitted dose curve at least 0.9, where 1 is the maximum; inactive = score below 0.9.

Read-out in this test: Epidermal growth factor receptor (EGFR), EGFR (gene 1956)
In words: BSK_BE3C_EGFR: BioMAP Diversity Plus: BE3C Assay for Epidermal growth factor receptor (EGFR) Biomarker Activity (AID 2284281). Conditions: primary human bronchial epithelial cells. On the procedure:
BSK_BE3C is a cell-based, multiplexed-readout assay that uses bronchial epithelial cell, a human lung primary cell, with measurements taken at 24 hours after chemical dosing in a 96-well plate.BSK_BE3C_EGFR is an assay component measured in the BSK_BE3C assay. It measures EGFR antibody related to regulation of gene expression using ELISA technology.Data from the assay component BSK_BE3C_EGFR was analyzed at the endpoint, BSK_BE3C_EGFR, in the positive analysis fitting direction relative to DMSO as the negative control and baseline of activity. Using a type of binding reporter, gain or loss-of-signal activity can be used to understand protein changes. To generalize the intended target to other relatable targets, this assay endpoint is annotated to the 'kinase' intended target family, where the subfamily is 'receptor tyrosine kinase'.
The levels of cell surface (or secreted, indicated by the prefix "s") biomarker endpoints were measured by ELISA. Overt cytotoxicity to cells in confluent adherent cultures (all systems other than the BT system) was assessed by measuring total protein levels using sulforhodamine B (SRB) staining in parallel cultures at the time of biomarker measurements, indicated as SRB endpoints. For proliferation assays for adherent cell types, individual cell types are cultured at sub-confluence and relative cell numbers quantified by SRB staining at time points optimized for each system (48 h: 3C and CASM3C systems; 72 h: BT and HDF3CGF systems; 96 h: SAg system). SRB was performed by staining cells with 0.1% SRB after fixation with 10% TCA and reading wells at 560 nm.Viability and proliferation of PBMC (T cells) was quantified by Alamar Blue reduction for the SAg and BT systems. For PBMC viability (referred to as PBMC Cytotoxicity within the assay endpoint names), cells were plated (75,000/well in a 96-well plate) and then chemical samples added for 1 h before addition of activators, SEB and TSST-1 (20 ng/mL final concentration each). Cells were incubated for 90 h. Then, Alamar Blue (20 uL/well) (Invitrogen, Cat DAL1100) was added for 6 h, and the plates were read with a fluorescence microplate reader at 546/580 nm (excitation/emission). For PBMC proliferation, cells were plated and activated as above but incubated for only 16 h prior to addition of Alamar Blue. Plates were read after 6 h.
Regarding `O=P(O)(O)OCCC(F)(F)C(F)(F)C(F)(F)C(F)(F)C(F)(F)C(F)(F)F`, the outcome was inactive. The same measure, in the same setting: with `O=C(O)C(F)(F)C(F)(F)F` the entry was “inactive”; with `FC(F)(F)C(F)(F)C(F)(F)C(F)(F)C(F)(F)C(F)(F)C(F)(F)C(F)(F)CCS`, “inactive”. On the same count and under the same terms, the entry for `FC(F)(F)C(F)(F)CNCC(F)(F)C(F)(F)F` is “inactive”; for `OCC(F)(F)C(F)(F)C(F)(F)F` it is “inactive”; for `FC(F)(F)C(F)(F)C(F)(F)C(F)(F)C(F)(F)C(F)(F)C(F)(F)C(F)(F)F` it is “inactive”. Same read-out and setting: the entry for `C=CC(=O)OCC(F)(F)C(F)(F)C(F)(F)C(F)(F)C(F)(F)C(F)(F)C(F)(F)F` is “inactive”. As to `C=CC(F)(F)C(F)(F)C(F)(F)C(F)(F)C(F)(F)C(F)(F)C(F)(F)C(F)(F)C=C`, the outcome was inactive.

As to `O=C(O)C(F)(F)C(F)(F)C(F)F`, the outcome was inactive. For `FC1CC(F)(F)C(F)(F)C1(F)F` (stereo not given), the result was inactive. `O=C(Cl)C(F)(F)C(F)(F)C(F)(F)C(F)(F)C(F)(F)C(F)(F)C(F)(F)C(F)(F)F`: the AC50 was 39 µM (active) and 43.6 µM (active) and 45.5 µM (active). Take `O=S(=O)(O)C(F)(F)C(F)(F)C(F)(F)C(F)(F)C(F)(F)C(F)(F)C(F)(F)F`: the outcome was inactive.

Turning to `FC(F)(F)C(F)(F)C(F)(F)C(F)(F)CCI`, the result was inactive. Same read-out and setting: the entry for `FC(F)(F)C(F)(F)C(F)(F)C(F)(F)C(F)(F)C(F)(F)CCS` is “inactive”.

With `OCC(F)(F)C(F)(F)C(F)(F)C(F)(F)C(F)(F)C(F)(F)F`, the AC50 is 48.7 µM (active) and the result was inactive. For the compound `FC(F)(F)C(F)(F)C(F)(F)C(F)(F)C(F)(F)CCI`, the result was inactive.

Take `FC(F)(F)C(F)(F)C(F)(F)C(F)(F)C(F)(F)C(F)(F)CC1CO1` (stereo not given): the result was inactive. In the case of `C=CC(F)(F)C(F)(F)C(F)(F)C(F)(F)C(F)(F)C(F)(F)C(F)(F)C(F)(F)F`, the outcome was inactive. Still for that read-out and setting: the entry for `OCCCC(F)(F)C(F)(F)C(F)(F)F` is “inactive”. Regarding `CCO[Si](CCC(F)(F)C(F)(F)C(F)(F)C(F)(F)C(F)(F)C(F)(F)F)(OCC)OCC`, the outcome was inactive. Turning to `O=C(O)C=C(C(F)(F)F)C(F)(F)F`, the outcome was inactive.

`O=C(O)C(F)(OC(F)(F)C(F)(OC(F)(F)C(F)(OC(F)(F)C(F)(F)C(F)(F)F)C(F)(F)F)C(F)(F)F)C(F)(F)F` (stereo not given): the outcome was inactive. Same read-out and setting: the entry for `OCC(F)(F)C(F)(F)C(F)(F)C(F)F` is “inactive”; for `CC(C)(C)C(=O)CC(=O)C(F)(F)C(F)(F)C(F)(F)F` it is “inactive”; for `O=C(O)C(F)(F)C(F)(F)C(F)(F)C(F)(F)F` it is “inactive”.

As to `OCC(F)(F)C(F)(F)C(F)(F)C(F)(F)C(F)(F)C(F)F`, the outcome was inactive. Same read-out and setting: the entry for `C=C(C)C(=O)OCC(F)(F)C(F)(F)C(F)(F)F` is “inactive”; for `O=S(=O)(OCCOC(F)(F)F)C(F)(F)F` it is “inactive”. Still for that read-out and setting: with `FC(F)(Br)C(F)(F)C(F)(F)C(F)(F)C(F)(F)C(F)(F)Br` the entry was “inactive”; with `CCCCCCCCC(F)(F)C(F)(F)C(F)(F)C(F)(F)C(F)(F)C(F)(F)F`, “inactive”. With `CCCCC(CC)COP(=O)(O)OCC(CC)CCCC` (stereo not given), the AC50 was 26.3 µM (active) and 20 µM (active). The same measure, in the same setting: the figure for `C=CC(=O)OCC(F)(F)C(F)(F)C(F)(F)C(F)(F)COC(=O)C=C` is 7.87 µM (active) and 14.5 µM (active). Regarding `FC(F)(I)C(F)(F)C(F)(F)C(F)(F)I`, the AC50 was 45.3 µM (active) and 47.3 µM (active) and 46.8 µM (active). Consider `O=C(O)C(F)(F)C(F)(F)C(F)(F)C(F)(F)C(F)(F)C(F)(F)C(F)(F)C(F)(F)C(F)(F)C(F)F`, for which the AC50 was 7.89 µM (active) and the result was inactive.

As to `O=S(=O)(OCC(F)F)C(F)(F)F`, the result was inactive. On the same count and under the same terms, with `NC(=O)C(F)(F)C(F)(F)C(F)(F)C(F)(F)F` the entry was “inactive”; with `N=C(N)C(F)(F)C(F)(F)C(F)(F)C(F)(F)C(F)(F)C(F)(F)C(F)(F)F`, “inactive”; with `FC(F)(F)C(F)(F)C(F)(F)C(F)(F)C(F)(F)C(F)(F)C(F)(F)I`, “inactive”.
